We go through eight compounds from the supplement of paper PMC11026393.

For this assay, the system named is H1299. Kind of assay: difference in mean normalized H2B-mRuby nuclear fluorescence intensity relative to DMSO control (normalized intensity difference (DMSO = 0)); higher = stronger increase in transgene reporter fluorescence. The conditions noted are these: 24 h. On the procedure: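 Cancer cell lines stably expressing H2B-mRuby2 from a lentiviral PGK promoter were treated with each drug for 24 h and imaged on a Leica DMI8 (ex 541-551 / em 565-605 nm). Nuclei were segmented in CellProfiler. The value is the difference in mean per-nucleus normalized H2B-mRuby intensity versus DMSO-treated cells (about 3 repeats x 4 fields). Doxorubicin is itself fluorescent. Dasatinib is in nM.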

Take `C=CCn1c(=O)c2cnc(Nc3ccc(N4CCN(C)CC4)cc3)nc2n1-c1cccc(C(C)(C)O)n1` (concentration unit: uM): the difference is 0.0483 (concentration: 0.1); 0.108 (concentration: 0.5); 0.027 (concentration: 1); -0.00187 (concentration: 2.5); -0.0335 (concentration: 5).

For `COc1cc(Nc2c(C#N)cnc3cc(OCCCN4CCN(C)CC4)c(OC)cc23)c(Cl)cc1Cl` (concentration unit: uM), the difference reads like this: (concentration: 0.25) -0.202; (concentration: 1) -0.134; (concentration: 2.5) -0.0971; (concentration: 5) -0.166; (concentration: 20) -0.0502.

With `COc1cc2nccc(Oc3ccc(NC(=O)C4(C(=O)Nc5ccc(F)cc5)CC4)cc3)c2cc1OC` (concentration unit: uM), the difference is 0.0394 (concentration: 0.5); -0.122 (concentration: 1); -0.0701 (concentration: 2.5); 0.0398 (concentration: 5); 0.0491 (concentration: 10).

`O=c1[nH]cc(F)c(=O)[nH]1` (concentration unit: uM): the difference reads like this: (concentration: 1) -0.0723; (concentration: 2.5) -0.0395; (concentration: 5) -0.107; (concentration: 10) -0.0707; (concentration: 25) -0.0709.

Take `Nc1ncn([C@@H]2O[C@H](CO)[C@@H](O)[C@H]2O)c(=O)n1` (concentration unit: uM): the difference by setting is: (concentration: 1) 0.0691; (concentration: 2.5) 0.0657; (concentration: 5) 0.123; (concentration: 10) 0.125; (concentration: 20) 0.109.

Consider `O=C(c1cc(Cc2n[nH]c(=O)c3ccccc23)ccc1F)N1CCN(C(=O)C2CC2)CC1` (concentration unit: uM), for which the difference was -0.0151 (concentration: 1); -0.0147 (concentration: 2.5); 0.0174 (concentration: 5); 0.0357 (concentration: 10); 0.0633 (concentration: 25).

Turning to `Cn1ncnc1[C@H]1c2n[nH]c(=O)c3cc(F)cc(c23)N[C@@H]1c1ccc(F)cc1` (concentration unit: uM), the difference runs as follows: (concentration: 1) 0.0403; (concentration: 2.5) -0.0275; (concentration: 5) 0.00616; (concentration: 10) 0.00511; (concentration: 25) 0.0863.

As for `COC1=C2C[C@@H](C)C[C@H](OC)[C@H](O)[C@@H](C)/C=C(\C)[C@H](OC(N)=O)[C@@H](OC)/C=C\C=C(/C)C(=O)NC(=CC1=O)C2=O` (concentration unit: nM), the difference is -0.0197 (concentration: 5); 0.305 (concentration: 25); 0.532 (concentration: 50); 0.567 (concentration: 100); 0.435 (concentration: 500).
